Data taken from PubChem BioAssay (NCI).
The panel holds about 83,000 compounds, 20% with a hit somewhere; the sample as a whole holds those more often.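 Method: cells in 96-well plates; compound added at one concentration; 48 h incubation; percent growth measured; values under 10 scored active.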 Activity calls are given as the source filed them.

Key:
Assay in all cases: NCI-60 one-dose screen, 48 h (100 = growth as untreated, 0 = no growth, -100 = all killed)
Conditions in all cases: 10 µM unless noted
SK-MEL-2 melanoma = system: SK-MEL-2 melanoma
EKVX NSCLC = system: EKVX NSCLC
SN12C renal = system: SN12C renal
UO-31 renal = system: UO-31 renal
TK-10 renal = system: TK-10 renal
ACHN renal = system: ACHN renal
CAKI-1 renal = system: CAKI-1 renal
A498 renal = system: A498 renal
CCRF-CEM leukemia = system: CCRF-CEM leukemia
MOLT-4 leukemia = system: MOLT-4 leukemia

Measured: growth

CCSc1nc2scc(C)c2c(=O)[nH]1
inactive: SK-MEL-2 melanoma 105% | EKVX NSCLC 97.7% | SN12C renal 99.4% | UO-31 renal 88.6% | TK-10 renal 110% | ACHN renal 101% | CAKI-1 renal 92.3% | A498 renal 89.7% | CCRF-CEM leukemia 99.2% | MOLT-4 leukemia 96%

N#Cc1nc(-c2ccc(Cl)cc2)oc1S(=O)(=O)N1CCN(c2ccc(F)cc2)CC1
active: CCRF-CEM leukemia 3.82% | MOLT-4 leukemia 3.45%
inactive: SK-MEL-2 melanoma 87.9% | EKVX NSCLC 111% | SN12C renal 92.2% | UO-31 renal 81.3% | TK-10 renal 100% | ACHN renal 102% | CAKI-1 renal 107% | A498 renal 78.6%

COC(=O)C1Cc2ccccc2CN1C(=O)c1ccc2c(c1)Cc1ccccc1-2 (stereo not given)
inactive: SK-MEL-2 melanoma 47.4% [50 µM] | EKVX NSCLC 24.5% [50 µM] | SN12C renal 38.5% [50 µM] | UO-31 renal 13.9% [50 µM] | TK-10 renal 52.2% [50 µM] | ACHN renal 43.3% [50 µM] | CAKI-1 renal 28.7% [50 µM] | A498 renal 27.3% [50 µM] | CCRF-CEM leukemia 32.1% [50 µM] | MOLT-4 leukemia 21.9% [50 µM]

C#COc1cccc(Nc2c(C#N)cnc3ncc(NC(=O)CCl)cc23)c1
inactive: SK-MEL-2 melanoma 12.4% [6.25 µM] | EKVX NSCLC 52% [6.25 µM] | SN12C renal 17.3% [6.25 µM] | UO-31 renal 41.1% [6.25 µM] | TK-10 renal 26.8% [6.25 µM] | ACHN renal 32.4% [6.25 µM] | CAKI-1 renal 36.1% [6.25 µM] | A498 renal 56.7% [6.25 µM]
active: CCRF-CEM leukemia -25.3% [6.25 µM] | MOLT-4 leukemia -2.02% [6.25 µM]

S=c1sc2c(Cl)nc(-c3cccnc3)nc2n1-c1ccccc1
inactive: SK-MEL-2 melanoma 21.6% | EKVX NSCLC 89.6% | TK-10 renal 90.2% | CAKI-1 renal 73.9% | A498 renal 92%
active: SN12C renal 2% | UO-31 renal -85.6% | ACHN renal -6.92% | CCRF-CEM leukemia -31.7% | MOLT-4 leukemia -41.5%

O=C(CN1CCOCC1)Nc1nc(-c2cc3ccccc3oc2=O)cs1
inactive: SK-MEL-2 melanoma 114% | EKVX NSCLC 99% | SN12C renal 101% | UO-31 renal 70.6% | TK-10 renal 154% | ACHN renal 93.1% | CAKI-1 renal 82.4% | A498 renal 102% | CCRF-CEM leukemia 103% | MOLT-4 leukemia 104%

CCOC(=O)Cc1cnc(N/N=C(\C)c2cc3ccccc3o2)s1
inactive: SK-MEL-2 melanoma 113% | EKVX NSCLC 85.1% | SN12C renal 99.1% | UO-31 renal 64.7% | TK-10 renal 144% | ACHN renal 90.7% | CAKI-1 renal 81.6% | A498 renal 113% | CCRF-CEM leukemia 92.5% | MOLT-4 leukemia 55.5%

Clc1cccc(Nc2ncnc3ccc(-c4cnc5[nH]ccc5c4)cc23)c1
inactive: SK-MEL-2 melanoma 81.3% | EKVX NSCLC 10% | SN12C renal 77.3% | UO-31 renal 54.9% | TK-10 renal 14.4% | ACHN renal 47.1% | CAKI-1 renal 49% | A498 renal 23.1% | CCRF-CEM leukemia 66.7% | MOLT-4 leukemia 50.1%

COc1cc(-c2nccc3[nH]c(-c4ccc5cc[nH]c5c4)nc23)cc(OC)c1OC
inactive: SK-MEL-2 melanoma 15.2% | EKVX NSCLC 30.9% | SN12C renal 30.9% | UO-31 renal 13.6% | TK-10 renal 10.7% | CAKI-1 renal 29.7% | MOLT-4 leukemia 18.5%
active: ACHN renal 2.78% | A498 renal -2.61% | CCRF-CEM leukemia 5.28%

O=C1/C(=C/c2cccc(F)c2)CN(C(=O)C(Cl)Cl)C/C1=C\c1cccc(F)c1
active: SK-MEL-2 melanoma -38.1% | EKVX NSCLC -7.73% | SN12C renal -90.3% | UO-31 renal -85.5% | TK-10 renal -78.8% | ACHN renal -97.7% | CAKI-1 renal -75.6% | A498 renal -80.1% | CCRF-CEM leukemia 0.153% | MOLT-4 leukemia -23.3%

CCOc1ccc(NC(=O)CSc2oc(-c3ccccc3)nc2S(=O)(=O)c2ccc(C)cc2)cc1
inactive: SK-MEL-2 melanoma 96.6% | EKVX NSCLC 75.1% | SN12C renal 85.2% | UO-31 renal 103% | TK-10 renal 82.4% | ACHN renal 58.9% | CAKI-1 renal 83.9% | A498 renal 86.2% | CCRF-CEM leukemia 84.8% | MOLT-4 leukemia 66.1%

Ic1ccc(OCCCCn2ccnc2)cc1
inactive: SK-MEL-2 melanoma 80.7% | EKVX NSCLC 62.1% | SN12C renal 76.6% | UO-31 renal 63.8% | TK-10 renal 45.3% | ACHN renal 59.4% | CAKI-1 renal 70% | A498 renal 36.2% | CCRF-CEM leukemia 55.1% | MOLT-4 leukemia 82.2%

COc1cc(/C=C2/C=C(c3ccccc3)N(CCc3ccc(S(N)(=O)=O)cc3)C2=O)cc(OC)c1OC
inactive: SK-MEL-2 melanoma 104% | EKVX NSCLC 105% | SN12C renal 105% | UO-31 renal 87.8% | TK-10 renal 96.2% | ACHN renal 103% | CAKI-1 renal 99.1% | A498 renal 86.6% | CCRF-CEM leukemia 91% | MOLT-4 leukemia 83.1%

CNc1nnc2n(-c3ccccc3)c(=O)c3cnn(-c4ccccc4)c3n12
inactive: SK-MEL-2 melanoma 82% | EKVX NSCLC 90.4% | SN12C renal 104% | UO-31 renal 81.3% | TK-10 renal 79.9% | ACHN renal 88.8% | CAKI-1 renal 81% | A498 renal 71.7% | CCRF-CEM leukemia 85.8% | MOLT-4 leukemia 72.2%

Cc1ccc(NC(=O)Cn2cc(CN3CCN(c4ccnc5cc(Cl)ccc45)CC3)nn2)cc1
active: CCRF-CEM leukemia -31.6% | MOLT-4 leukemia -15.7%
inactive: SK-MEL-2 melanoma 114% | EKVX NSCLC 80.7% | SN12C renal 93.9% | UO-31 renal 62.7% | TK-10 renal 95.4% | ACHN renal 81.1% | CAKI-1 renal 73.1% | A498 renal 88%

COc1ccc2c(c1)CC[C@H](O)/C2=C/c1cc(OC)c(OC)c(OC)c1
active: A498 renal -9.18% | CCRF-CEM leukemia 5.74%
inactive: SK-MEL-2 melanoma 43.5% | EKVX NSCLC 38% | SN12C renal 37.6% | UO-31 renal 34.3% | TK-10 renal 66.6% | ACHN renal 26.4% | CAKI-1 renal 30.5% | MOLT-4 leukemia 13.5%

COc1ccc(-c2cc(-c3cccnc3)nc3sc4c(=O)[nH]c(-c5ccc(Cl)cc5)nc4c23)cc1OC
inactive: SK-MEL-2 melanoma 95.7% | EKVX NSCLC 90% | SN12C renal 89.5% | UO-31 renal 78.1% | TK-10 renal 104% | ACHN renal 93.4% | CAKI-1 renal 86.4% | A498 renal 91.2% | CCRF-CEM leukemia 80.3% | MOLT-4 leukemia 37.6%

CCOc1nc(-c2ccccc2)cc2c(O)c(C(=O)N/N=C/c3ccccc3)[nH]c(=O)c12
inactive: SK-MEL-2 melanoma 36.5% | EKVX NSCLC 96.1% | SN12C renal 110% | UO-31 renal 93.2% | TK-10 renal 151% | ACHN renal 107% | CAKI-1 renal 104% | A498 renal 91.3% | CCRF-CEM leukemia 106% | MOLT-4 leukemia 79.7%

COc1ccc(C2=Nc3c(N)nc(N)nc3NC(c3cccc(Nc4ccnc5cc(C(F)(F)F)ccc45)c3)C2)cc1 (stereo not given)
inactive: SK-MEL-2 melanoma 75.5% | EKVX NSCLC 72.3% | SN12C renal 75.7% | UO-31 renal 70% | TK-10 renal 108% | ACHN renal 96.4% | CAKI-1 renal 60.7% | A498 renal 84.7% | CCRF-CEM leukemia 53.9% | MOLT-4 leukemia 24.3%

C[PH+](c1nc2ccccc2nc1[PH+](C)C(C)(C)C)C(C)(C)C.C[PH+](c1nc2ccccc2nc1[PH+](C)C(C)(C)C)C(C)(C)C.[Au+].[Cl-] (stereo not given)
active: SK-MEL-2 melanoma -76.6% | EKVX NSCLC -82.5% | SN12C renal -59.1% | UO-31 renal -90.9% | TK-10 renal -91.6% | ACHN renal -97.1% | CAKI-1 renal -93.4% | A498 renal -99.1% | MOLT-4 leukemia 8.3%
inactive: CCRF-CEM leukemia 12.2%

CC(=O)Oc1ccc(C)cc1C
inactive: SK-MEL-2 melanoma 99.7% | EKVX NSCLC 112% | SN12C renal 102% | UO-31 renal 85.7% | TK-10 renal 102% | ACHN renal 101% | CAKI-1 renal 101% | A498 renal 87.4% | CCRF-CEM leukemia 102% | MOLT-4 leukemia 106%

O=c1scc(-c2ccc(C(F)(F)F)cc2)s1
inactive: SK-MEL-2 melanoma 77.8% | EKVX NSCLC 78.8% | SN12C renal 96.7% | UO-31 renal 89.4% | TK-10 renal 82.8% | ACHN renal 99.8% | CAKI-1 renal 73% | A498 renal 77.5% | CCRF-CEM leukemia 88.5% | MOLT-4 leukemia 94.5%

Fc1ccc(CNc2c3ccccc3nc3ccccc23)c(F)c1
active: A498 renal -4.38%
inactive: SK-MEL-2 melanoma 99.7% | EKVX NSCLC 45.5% | SN12C renal 37.2% | UO-31 renal 30.3% | TK-10 renal 61% | ACHN renal 23.4% | CAKI-1 renal 35.3% | CCRF-CEM leukemia 53.9% | MOLT-4 leukemia 23.8%

CC(=O)Oc1ccc(N2C(=O)C(Cl)=C(Nc3cccc(C(F)(F)F)c3)C2=O)cc1
inactive: SK-MEL-2 melanoma 88% | EKVX NSCLC 103% | SN12C renal 93% | UO-31 renal 84.2% | TK-10 renal 94.9% | ACHN renal 95% | CAKI-1 renal 92% | A498 renal 92% | CCRF-CEM leukemia 77.4% | MOLT-4 leukemia 85.9%
